Test results: PubChem BioAssay AID602140 (NMMLSC, 2011)
This is one part of the list. The source made the active and inactive calls. How the calls were made is not given here.

System: Botulinum neurotoxin type F light chain protease (Clostridium botulinum)
Test: inhibition of botulinum toxin F LC protease – biochemical, flow cytometry, cherry pick 1, confirmation (AID 602140)
Conditions: multiplex microsphere protease cleavage assay, at 10 µM, hits give high values

| Compound | inhibition |
| --- | --- |
| CC1CCN(C(=O)c2ccc(S(=O)(=O)Cc3cc(F)ccc3F)c([N+](=O)[O-])c2)CC1 | 1.2% (inactive) |
| Cc1c(NC(=O)c2cccnc2)c(=O)n(-c2ccccc2)n1C | 2.7% (inactive) |
| Cc1ccc(C(=O)COc2cccc(NC(=O)c3ccco3)c2)cc1 | -7.2% (inactive) |
| COC(=O)CN(c1nc(C)c(Cl)c(OC)n1)S(=O)(=O)c1ccc(C)cc1 | -0.3% (inactive) |
| COc1ccc(N(CC(=O)NCCSCc2cccc(Cl)c2)S(C)(=O)=O)cc1 | -2.3% (inactive) |
| CCOCCn1c(-c2ccccc2)nc2ccccc21 | -2.2% (inactive) |
| OC(c1ccc(Cl)cc1)C(CN1CCOCC1)c1ccccc1 (stereo unspecified) | 3.4% (inactive) |
| CN1CCN(c2ccc(NC(=O)c3ccccc3)cc2)CC1 | 1.4% (inactive) |
| CN(C(=O)c1ccccn1)c1nnc(-c2ccccn2)s1 | -3.7% (inactive) |
| COc1ccccc1-n1c(-c2cc(-c3ccco3)[nH]n2)n[nH]c1=S | 4% (inactive) |
| CC(C)Cc1nnc(NC(=O)CCC(=O)Nc2ccc3cn[nH]c3c2)s1 | -1.9% (inactive) |
| COc1cc2cc(CN(CCN3CCCC3)C(=O)Nc3ccccc3Cl)c(=O)[nH]c2cc1OC | 0.8% (inactive) |
| Clc1ccc(-c2ncc3ccccn23)c(Cl)c1 | -4.7% (inactive) |
| Brc1ccc2ncnc(NCc3cccnc3)c2c1 | -1.4% (inactive) |
| COc1ccccc1CNC(=O)C1Cc2ccccc2C(=O)O1 (stereo unspecified) | -1.3% (inactive) |
| CCOCC(=O)NCc1ccc2c(c1)cc(C)n2C | -12.1% (inactive) |
| CCOc1ccc(NC(=O)CC(Cc2ccc(Cl)cc2)C(=O)O)cc1 (stereo unspecified) | -1.5% (inactive) |
| O=C(CN1CCCCCC1)Nc1c(Cl)cc(Cl)cc1Cl | -7.6% (inactive) |
| Cc1cccc2cc3c(N)c(C(=O)N4CCCc5ccccc54)sc3nc12 | 0.3% (inactive) |
| Cc1onc(-c2ccccc2Cl)c1C(=O)NCCn1ccc2ccccc21 | -5.2% (inactive) |
| COc1ccc(C(=O)Nc2nc(-c3ccc(OC)cc3)c(-c3ccc([N+](=O)[O-])cc3)s2)cc1 | 4% (inactive) |
